# Assay results published in PubChem BioAssay (Tox21).
# “And” between values parts separate entries of the source, which are not always exact repeats. Identical values can stand only once. Inconclusive results are not listed. Entries that show only a call come without a potency. The source made the active and inactive calls. Calls follow the shape of the dose curve; as a rule, active = well fitted cell-killing curve with a large enough effect in the repeat runs; inconclusive = weak or mixed curves, or effect the other way; inactive = flat fitted curve, though single readings scatter.
# Assay: qHTS assay to identify small molecule agonists of the constitutive androstane receptor (CAR) signaling pathway - cell viability counter screen (AID 1224836); also: nearly all actives have a fitted effect of over 45% in size
# Conditions: HepG2-CYP2B6-hCAR viability, CellTiter-Fluor, 23 h, PK11195 added to every well; series mostly up to 92.4 µM
# Description: U.S. Tox21 Program National Center for Advancing Translational Sciences [NCATS] NIH Chemical Genomics Center [NCGC] U.S. Environmental Protection Agency [EPA] National Institutes of Environmental Health Sciences [NIEHS] National Toxicology Program [NTP] U.S. Food and Drug Administration [FDA] Tox21 Assay Overview: The constitutive androstane receptor (CAR) is a nuclear receptor which regulates multiple drug metabolizing enzymes (DMEs) and transporters. Activating CAR will generally increase the transcription and subsequent translation of CYP2B6 and CYP3A4. These two DMEs represent about 50% of the drug metabolizing potential in the body. […] Recently, there have also been studies performed indicating CARs role in energy metabolism and cancer therapy. Therefore, inducing CARs activity could have a potential effect on diabetes and cancer. Identifying environmental toxins and compounds which modulate CAR, through the use of the Tox21 10K compound collection, will be an important step in determining the toxicity and potential therapeutic effects these factors will have on the human body. To differentiate true CAR agonists from cytotoxic substances, the assay is multiplexed with a cell viability assay.
# Tox21 Assay Protocol Summary: A double-stable (hCAR and CYP2B6-2.2kb) transfected cell line, derived from human hepatoma (HepG2) cells, was utilized for the duration of the quantitative high-throughput screens. The HepG2-CYP2B6-hCAR cells were dispensed at 2500 cells/4 uL/well in 1536-well white solid bottom plates using a Multidrop Combi. After the assay plates were incubated at 37 C/5% CO2 for 4 hrs, 23 nL of compounds at 15 concentrations (from 5-48 columns) or positive control (from 1 to 4 columns) were transferred to the assay plates using a Pintool station. One uL of PK11195 (final concentration = 0.75 uM) was added, using a Flying Reagent Dispenser, inside each well. After a 23 hr incubation period at 37 C/5% CO2, 1 uL of CellTiter-Fluor reagent was added into each well of the assay plates using a Flying Reagent Dispenser. The fluorescence intensity in the plates was then measured using a ViewLux plate reader.
# Potency is read from the fitted curve at half-maximal effect.
row,Compound,Potency
1,CC1CC(=O)O1 (stereo not given),inactive
2,CC1(C)C(C(=O)OC(C#N)c2cccc(Oc3ccccc3)c2)C1(C)C (stereo not given),inactive
3,CC(C)CON=O,inactive
4,CC(C)=CC1C(C(=O)OCN2C(=O)C3=C(CCCC3)C2=O)C1(C)C (stereo not given),inactive
5,CC1=C(C(=O)Nc2ccccc2)SCCO1,inactive
6,O=C(O)CF,inactive
7,ClC(Cl)=C(Cl)C(Cl)=C(Cl)Cl,inactive
8,c1ccc2c(c1)Nc1ccccc1S2,inactive
9,CCNCC,inactive
10,CNC(=O)Oc1cccc2c1OC(C)(C)C2,inactive
11,CCC/C=N/O,inactive
12,CN(C)P(=O)(N(C)C)N(C)C,inactive
13,CC(C)(O)C#N,inactive
14,CCCCCCCCCCCCCl,inactive
15,C[C@]12CC[C@H]3[C@@H](CCC4=CC(=O)CC[C@@H]43)[C@@H]1CC[C@@H]2O,inactive
16,CCN(CC)C(=O)C(C)Oc1cccc2ccccc12 (stereo not given),inactive
17,CC(C)=CC1C(C(=O)OCc2cccc(Oc3ccccc3)c2)C1(C)C (stereo not given),inactive
18,Nc1ccc([N+](=O)[O-])cc1N,48.5 µM (active)
19,Cc1cccc(N=Nc2ccc(N(C)C)cc2)c1,78.3 µM (active)
20,O=S(=O)(O)C(F)(F)C(F)(F)C(F)(F)C(F)(F)C(F)(F)C(F)(F)C(F)(F)C(F)(F)F,inactive

row,Compound,Potency
1,CCOP(=S)(OCC)SCSC(C)(C)C,inactive
2,Nc1ncn[nH]1,inactive
3,CCCCOCCOC(C)=O,inactive
4,S=c1[nH]c2ccccc2[nH]1,inactive
5,C[C@]12CCC(=O)C=C1CC[C@@H]1[C@@H]2CC[C@@]2(C)[C@H]1CC[C@]2(C)O,inactive
6,C[N+](C)(C)CC(=O)[O-],inactive
7,CCCCCCCC[N+](C)(CCCCCCCC)CCCCCCCC,17.2 µM (active) and 7.7 µM (active) and 48.6 µM (active)
8,Nc1ccc2ccccc2c1,inactive
9,ClCc1ccccn1,inactive
10,CC1(C)Cc2cccc(O)c2O1,inactive
11,N#CCCCCC#N,inactive
12,CCOS(=O)(=O)OCC,inactive
13,CCOP(=S)(OCC)SCn1c(=O)oc2cc(Cl)ccc21,inactive
14,C[N+](C)(C)CC(=O)O,inactive
15,Cc1ccc([N+](=O)[O-])cc1,inactive
16,O=[N+]([O-])c1ccc(Cl)c([N+](=O)[O-])c1,19.6 µM (active) and 24.3 µM (active)
17,O=C(O)c1nn(Cc2ccc(Cl)cc2Cl)c2ccccc12,inactive
18,CC(O)CN(CC(C)O)CC(C)O (stereo not given),inactive
19,CCOC(=O)c1ccccc1N,inactive
20,CC[n+]1c(-c2ccccc2)c2cc(N)ccc2c2ccc(N)cc21,48.3 µM (active)
